According to PubChem BioAssay (NCATS):
Inconclusive results are not listed. Calls of active or inactive are those of the source. Calls follow the shape of the dose curve; as a rule, active = well fitted curve in the direction sought with a large enough effect; inconclusive = small, poorly fitted or top-dose-only effect, or another doubt; inactive = no such curve, though single readings can be large; an effect the other way counts as inactive or inconclusive.

Key:
[1] = P-glycoprotein substrates identified in KB-8-5-11 adenocarcinoma cell line, qHTS therapeutic library screen (AID 1346987); also: nearly all actives have a fitted effect of over 65% in size
Summary of the method: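 P-gp-mediated resistance screen: KB-8-5-11 cells treated 72 h with compounds in dose-response. CellTiter-Glo viability.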

[2] = NS1 protein of Zika virus - qHTS assay to identify small molecule inhibitors in human HEK 293 cells (AID 1347053); also: series mostly up to about 46 µM; nearly all actives have a fitted effect of over 55% in size
Summary of the method: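 HEK 293 cells, seeded 20 h at 37 C, were pretreated with compound 1 h, then infected with ZIKV MR766 (MOI = 0.5) for 24 h. NS1 was read by TR-FRET with two anti-NS1 antibodies, normalized to uninfected and infected wells.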

[3] = qHTS of pediatric cancer cell lines to identify multiple opportunities for drug repurposing: Primary screen for TC32 cells (AID 1347089); also: nearly all actives have a fitted effect of over 60% in size
Summary of the method: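 Luminescent ATP read-out (CellTiter-Glo) of metabolically active TC32 cells after 48 h exposure. Concentration-response curves came from 11-point (MIPE, 0.78 nM–46 µM) or 8-point (NPC, 0.59 nM–46 µM) primary titrations; follow-up used 11 points.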

[4] = qHTS of pediatric cancer cell lines to identify multiple opportunities for drug repurposing: Primary screen for SJ-GBM2 cells (AID 1347091)
Summary of the method: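 Cell viability, CellTiter-Glo luminescence; 500-1,000 cells/well, 8- or 11-point titration, 48 h compound exposure at 37 degrees C, 5% CO2. Controls: DMSO neutral, bortezomib 2.3 µM final as positive.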

[5] = qHTS of pediatric cancer cell lines to identify multiple opportunities for drug repurposing: Primary screen for A673 cells (AID 1347092); also: nearly all actives have a fitted effect of over 45% in size
Summary of the method: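 Cell viability of A673 measured by CellTiter-Glo ATP luminescence after 48 hours compound exposure. Dilution series spanned 0.78 nM to 46 µM (MIPE, 11-point) or 0.59 nM to 46 µM (NPC, 8-point); bortezomib 2.3 uM positive control.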

[6] = qHTS of pediatric cancer cell lines to identify multiple opportunities for drug repurposing: Primary screen for SK-N-MC cells (AID 1347093); also: series mostly up to about 46 µM
Summary of the method: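 Metabolically active cells were quantified by ATP-dependent luminescence (CellTiter-Glo, 15 min at room temperature) following 48 h treatment. Cells had been plated at 500-1,000 per well and settled for 5 h beforehand.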

[7] = qHTS of pediatric cancer cell lines to identify multiple opportunities for drug repurposing: Primary screen for BT-37 cells (AID 1347094); also: series mostly up to about 57 µM
Summary of the method: (§1)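 Primary screen of approved and investigational compounds on cells in growth media at 37 degrees C, 5% CO2. MIPE set at 11-point and NPC set at 8-point dilutions; viability scored by ATP-based luminescence at 48 hours.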

[8] = qHTS of pediatric cancer cell lines to identify multiple opportunities for drug repurposing: Primary screen for NB-EBc1 cells (AID 1347095)
Summary of the method: as §1

[9] = qHTS of pediatric cancer cell lines to identify multiple opportunities for drug repurposing: Primary screen for U-2 OS cells (AID 1347096); also: nearly all actives have a fitted effect of over 50% in size
Summary of the method: (§2)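 Cells (500-1,000/well) rested 5 h, then received compounds for 48 h; metabolically active cells were measured by CellTiter-Glo luminescence. Final concentrations spanned up to 46 µM (MIPE, 11-point) or 0.59 nM-46 µM (NPC, 8-point) in primary screens, 11-point in follow-ups.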

[10] = qHTS of pediatric cancer cell lines to identify multiple opportunities for drug repurposing: Primary screen for Saos-2 cells (AID 1347097); also: nearly all actives have a fitted effect of over 40% in size
Summary of the method: as §1

[11] = qHTS of pediatric cancer cell lines to identify multiple opportunities for drug repurposing: Primary screen for SK-N-SH cells (AID 1347098); also: nearly all actives have a fitted effect of over 65% in size
Summary of the method: as §2

[12] = qHTS of pediatric cancer cell lines to identify multiple opportunities for drug repurposing: Primary screen for NB1643 cells (AID 1347099); also: nearly all actives have a fitted effect of over 50% in size
Summary of the method: as §1

[13] = qHTS of pediatric cancer cell lines to identify multiple opportunities for drug repurposing: Primary screen for LAN-5 cells (AID 1347100)
Summary of the method: as §2

Measured: Potency

CC1(C)OC(=O)NC1=O
inactive: all assays above

CC(O)COc1ccccc1 (stereo not drawn)
not listed: [6] | [7] | [10] | [12]
inactive: all other assays above

CO/N=C(\C(=O)N[C@@H]1C(=O)N2C(C(=O)O)=C(CSc3nc(=O)c(O)nn3C)CS[C@H]12)c1csc(N)n1
not listed: [11]
inactive: all other assays above

O=c1[nH]cnc2c1ncn2[C@@H]1O[C@H](CO)[C@@H](O)[C@H]1O
not listed: [4] | [6]
inactive: all other assays above

O=C(O)CN1C(=O)c2cccc3cccc(c23)C1=O
not listed: [5] | [7] | [10]
inactive: all other assays above

Cc1ncc(COP(=O)(O)O)c(C=O)c1O
not listed: [7] | [11]
inactive: all other assays above

O=C(O)[C@@H]1CSCN1
not listed: [10]
inactive: all other assays above

CN(C)CCN(Cc1ccccc1)c1ccccn1
not listed: [6] | [7]
inactive: all other assays above

O=C(O)Cc1sc(-c2ccccc2)nc1-c1ccc(Cl)cc1
inactive: all assays above

CC(COc1ccccc1)NC(C)C(O)c1ccc(O)cc1 (stereo not drawn)
not listed: [6]
inactive: all other assays above

NCC(=O)CCC(=O)O
not listed: [5] | [11]
inactive: all other assays above

N[C@H](C(=O)O)c1ccc(O)cc1
inactive: all assays above
